Compound activity as filed in PubChem BioAssay.
The list is not random: actives were taken first. Their share in the collection is about 3.9%.
BoNT-A LC inh2: blocks Botulinum neurotoxin A light chain protease. multiplex microsphere protease substrate cleavage, flow cytometry. inhibition, % at 10 µM. hit rate 0.17% among 360,000; further: plate controls were buffer without enzyme for full effect and enzyme alone for no effect
BoNT-F LC inh: BoNT F light chain protease inhibition | Multiplex microsphere protease cleavage assay, flow cytometry | inhibition, % at 10 µM | hit rate 0.22% among 360,000 | AID 588497; in the data active means inhibition above about 35%, passing the limit was not always enough; inconclusive means no clear call, values can overlap the other calls; further: plate controls were buffer without enzyme for full effect and enzyme alone for no effect
DUSP3 inh: inhibitors of human VHR1 phosphatase (DUSP3) | recombinant VHR phosphatase, pNPP absorbance | inhibition, % at 13.3 µM | hit rate 0.52% among 290,000; in the data active means inhibition above about 50%
Target sequence (P51452 whole entry, looked up): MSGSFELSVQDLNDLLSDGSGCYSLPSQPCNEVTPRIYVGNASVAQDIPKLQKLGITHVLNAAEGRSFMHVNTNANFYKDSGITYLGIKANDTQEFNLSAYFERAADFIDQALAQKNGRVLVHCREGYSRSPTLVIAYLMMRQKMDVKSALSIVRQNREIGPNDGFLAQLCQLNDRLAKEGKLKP
3CLpro inhibitor: SARS-CoV 3CLpro protease inhibition. hit rate 0.14% among 290,000. recombinant SARS-CoV 3CLpro, quenched FRET peptide cleavage. AID 1706. inhibition, % at 6 µM; in the data active means inhibition above about 12%
Autofluor counter: compound fluorescence in toxin protease inhibitor counterscreen. compound autofluorescence counterscreen, microsphere flow cytometry; active compounds read high. hit rate 3.1% among 360,000. fluorescence intensity (test concentration not listed). AID 624483; in the data active means fluorescence intensity above about 16000; inconclusive means no clear call, values can overlap the other calls
Anthrax LF inh2: anthrax lethal factor protease inhibition | hit rate 0.12% among 360,000 | multiplex microsphere protease cleavage assay, LF | inhibition, % at 10 µM | P15917; further: plate controls were buffer without enzyme for full effect and enzyme alone for no effect
Active calls of the source: *; ? = inconclusive; / = not tested or not shown. Unless noted, no stated cut-off is given here; in the data, active means inhibition above about 30%; inconclusive means no clear call, values can overlap the other calls; inactive means below that.

SMILES	BoNT-A LC inh2	BoNT-F LC inh	DUSP3 inh	3CLpro inhibitor	Autofluor counter	Anthrax LF inh2
N#C/C(=C\c1ccc[nH]1)S(=O)(=O)c1ccccc1	-1.9	-5.0	13.1	6.8	16572*	-2.5
CC1(C)CC(=O)c2cnc(NC(=O)CSc3nc4ccccc4o3)nc2C1	-1.2	-33.4	4.2	1.1	5209	-3.3
Cc1ccc2[nH]c(=O)c(C(c3nnnn3Cc3ccccc3)N3CCc4ccccc43)cc2c1 (stereo not drawn)	0.1	-0.9	6.5	1.0	10065	-12.2
O=C(Nc1ccc(N2CCN(C(=O)c3ccccc3)CC2)cc1)c1ccc(Br)o1	0.4	-11.9	12.7	-1.5	2990	-2.0
COC(=O)C1N[C@@H]([C@@H](NC(=O)COc2ccccc2)C(=O)NCc2ccc(OC)cc2)SC1(C)C (stereo partly drawn)	-0.5	0.3	/	/	4115	1.5
CCc1noc(C)c1C(=O)N1CCSC1=Nc1cccc(Cl)c1C	0.5	5.0	8.6	1.1	5663	-0.4
COC(=O)CC1SCCNC1=O (stereo not drawn)	-1.4	-1.2	-2.0	-1.8	20974*	0.8
CCSc1nnc(-c2ccc(S(=O)(=O)NCc3cccs3)cc2)o1	-0.9	-3.7	-0.4	-0.7	20964*	-1.8
Cc1ccc(Cn2ccc(NC(=O)c3cc(-c4ccc(Br)cc4)on3)n2)cc1	-3.2	-4.9	22.6	1.4	16876*	-2.1
CC(=O)C1=CN(Cc2ccccc2)CCC1=O	-0.3	-5.0	/	/	3642	-2.7
Cc1ccnc(SCC(=O)Nc2sc3c(c2C#N)CCC(C(C)(C)C)C3)n1 (stereo not drawn)	?	-0.9	-18.5	-2.2	19751*	-0.7
O=C(N/N=C/c1ccc(Cl)cc1Cl)Nc1ccccc1	6.5	9.1	34.3	5.0	20342*	-13.0
O=C(CNC(=S)N(Cc1ccccc1)Cc1ccccc1F)NCCc1ccc(Cl)cc1	0.2	-9.2	24.4	1.5	4381	2.3
COc1ccc(NS(=O)(=O)c2cccc(C(=O)NCC(c3ccc(OC)cc3)N3CCCCC3)c2)cc1 (stereo not drawn)	-1.0	-9.9	/	/	7419	-2.6
Cc1ccc(NC(=O)c2sc(N)nc2-c2ccc([N+](=O)[O-])cc2)c(C)c1	0.4	-0.3	5.1	-2.5	5295	-6.7
C[C@@H]1CN([C@@H](C)CO)C(=O)CCCn2nncc2CO[C@@H]1CN(C)S(=O)(=O)c1cn(C)cn1	-0.5	-1.2	/	/	2820	7.1
CC(NC(=O)c1ccc(F)cc1)C(c1cccs1)N1CCN(C)CC1 (stereo not drawn)	1.1	0.3	35.8	-5.2	21892*	1.1
O=C(Cc1c(F)cccc1Cl)Nc1ccc(S(=O)(=O)NCC2CCCO2)cc1 (stereo not drawn)	-0.6	-2.9	4.3	-2.3	4705	1.7
Cc1noc(C)c1S(=O)(=O)N1CCCC1C(=O)O (stereo not drawn)	-0.9	-6.2	-9.5	2.8	3132	-4.4
CSc1ncccc1C(=O)OCc1ccccc1	-0.1	4.1	10.0	0.5	3246	-2.4
O=C(COC(=O)CCc1c[nH]c2ccccc12)Nc1ccccc1	-3.9	6.7	/	/	5169	1.9
CCCCn1c(O)c(C(C)=Nc2cccc(C(=O)O)c2)c(=O)[nH]c1=O	?	0.0	9.4	2.1	21668*	0.0
Cc1cc2nc3ccc(=[N+](C)C)cc-3sc2cc1N	61.4*	-9.6	31.6	-1.4	3584	20.0
COc1ccccc1-c1c(-c2ccc(OCC(=O)NN)cc2O)n[nH]c1C(F)(F)F	-0.8	-5.0	5.4	2.2	2119	-2.6
O=C(CSc1ncn(-c2ccccc2)n1)Nc1ccc(Br)cn1	0.6	-1.1	31.8	0.9	21921*	-1.4
SMILES	BoNT-A LC inh2	BoNT-F LC inh	DUSP3 inh	3CLpro inhibitor	Autofluor counter	Anthrax LF inh2
CC(C)OCCCn1c(=O)c2ccccc2n2c(CCC(=O)NC3CCN(Cc4ccccc4)CC3)nnc12	-1.7	-0.1	52.7*	6.5	6612	0.3
COc1ccc(CN2CCNC(=O)C2CC(=O)NCCc2c[nH]c3ccccc23)c(OC)c1 (stereo not drawn)	0.4	0.7	13.8	1.7	4832	2.2
O=C(O)CCc1ccc(-c2ccc(Cl)cc2)o1	0.1	3.6	30.3	-5.2	4560	1.7
CCSc1nnc(NC(=O)CN2C(=O)NC3(CCCC3)C2=O)s1	-13.5	-23.4	/	/	?	-1.8
CCCCOc1ccc(-c2nnn(CC(=O)NCCc3c[nH]c4ccccc34)n2)cc1	?	-6.0	9.1	-4.3	23887*	-3.1
CCc1nc2ccccc2n(CCOCCn2c(=O)c(CC)nc3ccccc32)c1=O	4.3	5.5	-1.9	/	21722*	-0.9
CC(C)(C)c1nnc(NC(=O)C2CCN(c3ncccn3)CC2)s1	-3.0	-3.0	2.9	-4.4	21096*	0.8
COc1ccc(N2CCN(C(=O)Cc3ncc(C(F)(F)F)cc3Cl)CC2)cc1	-0.1	-1.8	-3.7	-5.9	23985*	-2.7
O=C(CC1SCCNC1=O)Nc1ccc(F)c(Cl)c1 (stereo not drawn)	0.7	0.9	16.5	3.0	3510	-2.2
COc1cccc(C2NC(=O)c3ccccc3O2)c1OC (stereo not drawn)	?	3.3	12.8	-3.6	18893*	-13.4
Cc1ccc(C(=O)CSc2nnc(-c3ccccc3)n2-c2ccccc2)o1	?	1.4	-7.5	-5.1	20254*	-0.4
CC1(C)CC(=O)C(C=NCCN2CCN(C(=O)Cc3ccc(F)cc3)CC2)=C(O)C1	-1.0	0.2	12.8	-3.9	19988*	3.3
Cc1ccc(-n2ncc3c(=O)n(CC(=O)N(C)C)cnc32)cc1	0.5	1.9	27.9	-4.1	3390	-2.4
CCCc1ccc(-c2cc(C(=O)NN3CCOCC3)c3ccccc3n2)cc1	0.5	0.3	9.7	2.0	23255*	-9.0
Cc1ccc(C(=O)N/C(=C/c2cccc([N+](=O)[O-])c2)C(=O)NC(C)C)cc1	0.7	3.2	23.7	2.3	1905	0.9
N#C/C(=C\Nc1ccc2cn[nH]c2c1)c1nc(-c2ccccc2)cs1	0.2	1.1	-0.5	7.3	4094	-1.0
Cn1ccs/c1=N\C(=O)Nc1cccc(C(F)(F)F)c1	-1.2	-13.4	32.2	3.3	3914	-0.4
CSc1nc(C)cc(OCCNS(=O)(=O)c2ccc(C)cc2)n1	-5.5	-7.3	/	-2.1	17261*	-6.6
Cc1ccc(CNC(=O)c2ccc3c(c2)S(=O)(=O)c2ccccc2C3=O)o1	0.6	-5.2	/	/	3889	-2.5
CC(=O)c1cccc(OCc2cc(C(=O)N(C)Cc3cnccn3)no2)c1	-2.2	4.4	50.2*	-3.8	6579	-0.2
CCOC(=O)C1=C(C)NC2=C(C(=O)C(C(=O)OC)C(C)C2)C1c1ccc(OC)c(O)c1 (stereo not drawn)	?	0.1	22.8	4.3	23122*	-3.3
COC(=O)c1ccccc1NC(=O)CSc1ncccn1	0.0	4.8	27.1	-4.6	5437	-11.7
COc1ccc(/C=C/c2ccccc2)cc1[C@H]1[C@H]2C=CC[C@@H](C)[C@@H]2C(=O)N1Cc1ccccc1	0.4	-3.0	-30.7	/	3308	-9.1
COC(=O)[C@H](CCSC)NC(=O)NCc1ccccc1F	1.0	-1.7	9.7	-2.3	22106*	1.1
CCCc1[nH]nc2c1C1(C(=O)N(Cc3ccccc3)c3ccccc31)C(C(=O)OC)=C(N)O2 (stereo not drawn)	7.8	8.8	2.4	0.9	17223*	-15.2
Cc1cc2c(n1-c1ccc(Cl)cc1)CC(C)(C)CC2=O	-0.9	-6.0	24.3	4.8	19623*	-6.7
